Compounds with a hit are over-represented: about 18% of the library has one in this group of screens.
RORg inh – blocks mouse ROR gamma transcriptional activity; Potency, µM (titrated, usually from 53.6 µM), most hits filed as inhibitors; hit rate 5.4% among 310,000; AID 2551; Drosophila S2 Gal4-RORgamma UAS-luciferase reporter, 20 h; further: nearly all actives have a fitted effect of over 60% in size
Target sequence (P51450 whole entry, looked up, the tested form may be a part): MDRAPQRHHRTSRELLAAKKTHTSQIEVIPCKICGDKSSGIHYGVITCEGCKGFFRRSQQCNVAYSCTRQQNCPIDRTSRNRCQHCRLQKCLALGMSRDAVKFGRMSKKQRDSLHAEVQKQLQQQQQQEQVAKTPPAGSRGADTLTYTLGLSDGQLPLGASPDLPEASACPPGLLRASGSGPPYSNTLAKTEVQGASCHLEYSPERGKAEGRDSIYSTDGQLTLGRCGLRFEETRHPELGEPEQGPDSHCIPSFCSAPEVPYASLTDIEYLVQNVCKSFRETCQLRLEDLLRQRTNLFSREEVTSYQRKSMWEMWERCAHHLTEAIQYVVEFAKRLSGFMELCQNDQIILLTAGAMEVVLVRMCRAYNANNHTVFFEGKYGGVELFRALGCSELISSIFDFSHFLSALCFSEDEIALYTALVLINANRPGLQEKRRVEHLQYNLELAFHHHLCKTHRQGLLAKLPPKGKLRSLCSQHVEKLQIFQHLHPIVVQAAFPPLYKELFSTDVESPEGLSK
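Compounds are pin-transferred onto Drosophila Schneider cells expressing a copper-inducible Gal4–ROR gamma transactivation domain fusion. After 1 hr, copper sulfate is added to 700 uM final; luciferase is read 20 hr later.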
LDHA block – inhibitors of human lactate dehydrogenase A; P00338; purified LDHA, NADH/diaphorase-resazurin fluorescence; stronger effect = lower value; activity change, % (values are at about 110 or 230 µM); hit rate 0.15% among 480,000; in the data active means activity change below about -30%; inconclusive means mostly about -25% to -30%
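Human LDH5 at 2 nM final in Tris HCl pH 7.4 with 0.06 mM NADH and 0.2 mM pyruvate, reacted 5 minutes at room temperature. Remaining NADH coupled via diaphorase/resazurin; resorufin fluorescence read at 0 and 20 minutes, normalized to enzyme-free and DMSO wells.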
IL1B secr inh – blocks inflammasome-driven IL-1 beta release | hit rate 4.7% among 360,000 | activity change, % at 57.5 µM | THP-1 LPS/ATP IL-1B secretion, AlphaLISA, 16 h; stronger effect = lower value; in the data active means activity change below about -50%; inconclusive means mostly about -30% to -49%
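THP-1 cells pretreated 1 hr with compounds (up to 57.5 uM final), then stimulated with LPS (250 ng/mL final) plus ATP (1.25 mM final); secreted IL-1B measured by AlphaLISA after 16 hr, decreased signal indicating inhibition.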
DT40 TDP1 no CPT – qHTS for Inhibitors of human tyrosyl-DNA phosphodiesterase 1 (TDP1): qHTS in cells in absence of CPT; DT40 Tdp1-/- hTDP1 cells, no CPT, ATP luminescence, 48 h; Potency, µM (doses to about 46.2 µM), usual class: inhibitors; hit rate 15% among 420,000; further: nearly all actives have a fitted effect of over 55% in size
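Readout: luminescence from CellTiter-Glo after 30 min in the dark at RT. Cells: DT40 Tdp1-/- with stable hTDP1, 400/well. Exposure: compounds alone, ≥48 hr, 37 °C.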
TDP1 cell CPT – growth inhibition of DT40 Tdp1-/-;hTDP1 cells with camptothecin (screen for TDP1 inhibitors) | chicken DT40 Tdp1-/-;hTDP1 cells + 20 nM CPT, ATP luminescence, 48 h | Potency, µM (top dose mostly 46.2 µM), hits mostly inhibitors | hit rate 12% among 420,000; further: nearly all actives have a fitted effect of over 55% in size
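Chicken DT40 Tdp1-/- cells complemented with human TDP1, 400 cells/well, exposed to compounds plus 20 nM camptothecin for at least 48 h at 37 C; viability read as ATP content by CellTiter-Glo luminescence.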
Gal4-VP16 FLuc – inhibits Gal4-VP16 luciferase reporter, ROR gamma counter-screen; Drosophila S2 Gal4-VP16 UAS-luciferase, luminescence, 20 h; Potency, µM (doses to about 53.6 µM), actives largely listed as inhibitors; AID 2546; hit rate 3.5% among 310,000;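 further: Gal4-VP16 expression switched on by copper sulfate through the metallothionein promoter; nearly all actives have a fitted effect of over 50% in size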
Numbers stand for hits; n = inactive; u = inconclusive; x = no result shown. Unless noted, the call rests on the fitted dose curve; in most records, active means well fitted curve in the direction sought with a large enough effect; inconclusive means small, poorly fitted or top-dose-only effect, or another doubt; inactive means no such curve, though single readings can be large; an effect the other way counts as inactive or inconclusive.

SMILES | RORg inh | LDHA block | IL1B secr inh | DT40 TDP1 no CPT | TDP1 cell CPT | Gal4-VP16 FLuc
CCN1CCN(c2c(C(=O)c3ccc(OC)cc3)cnc3ccccc23)CC1 | u | n | n | n | n | n
COc1ccc(/C=C2\C(=O)NC(=S)N2C(=O)c2ccc(F)cc2)cc1 | 8.9µM | n | n | 18µM | 23µM | 11µM
COc1cccc2cc(-c3nnc(SCC(=O)c4ccc(F)cc4)n3C)oc12 | x | n | x | x | x | x
CCOc1cc(Br)c(C(C)NC(=O)c2cccnc2)cc1OCC (stereo unspecified) | x | n | n | 23µM | 18µM | x
CC(C)(C)NC(=O)CC1(C(=O)NCc2ccc(Cl)cc2)CCCC1 | x | n | x | x | x | x
Cc1ccc(Cn2ccc(NC(=O)c3cc(CC(C)C)on3)n2)cc1 | u | n | n | 21µM | u | n
Cc1cc(C)c(NC(=O)CCCn2c(C)c3cnn(-c4ccccc4)c(=O)c3c2C)c(C)c1 | x | n | x | 23.1µM | u | x
COc1ccc(Cn2c(C(=O)O)c(CNC3CCCC3)c3ccc(C)cc32)cc1 | x | n | x | n | n | x
CN(C)c1ccc(/C=N/NC(=O)c2sccc2-n2cccc2)cc1 | 11.2µM | n | n | n | n | u
COc1ccc(C(CCNC(C)c2ccccc2)c2ccc(F)cc2)cc1 (stereo unspecified) | n | n | -50 | 7.3µM | 7.3µM | u
O=c1cc(CSc2nnnn2-c2ccccc2)c2ccc(O)cc2o1 | x | n | x | x | x | x
Cc1ccc(C)c(N2CCN(c3ccc(N4C(=O)COCC4=O)cc3[N+](=O)[O-])CC2)c1 | n | n | n | n | n | n
COc1ccc(C(CC(=O)N2CCCC(C)C2)c2c(OC)cc(OC)c3c(-c4ccccc4)cc(=O)oc23)cc1 (stereo unspecified) | n | n | n | 15µM | u | n
O=S(=O)(c1ccccc1)N1CCC[C@@]2(CCN(Cc3cc(C(F)(F)F)cc(C(F)(F)F)c3)C2)C1 | n | x | x | u | u | n
CC(=O)c1c(C)[nH]c(C(=O)N2CCN(c3ccc(F)cc3)CC2)c1C | n | n | n | u | 14µM | n
COc1ccc(C(=O)NCCn2cc(SCC(=O)N3CCOCC3)c3ccccc32)cc1 | n | n | n | n | n | n
COc1ccc(CCC(=O)Nc2nc(C)c(C(C)=O)s2)cc1OC | x | n | x | x | x | x
CCCCn1c(=NC(=O)c2cc3ccccc3o2)c(C(=O)OCC)cc2c(=O)n3ccccc3nc21 | x | n | x | n | n | x
Cc1cccc(CN2C(=O)c3ccccc3S(=O)(=O)c3ccc(C(=O)N(C)Cc4ccccc4)cc32)c1 | x | n | x | u | 16µM | x
CCC(C)NC(=O)c1cccc(N(C)C)c1 (stereo unspecified) | x | n | x | x | x | x
Cn1ncc(SCc2ccccc2)c(Cl)c1=O | u | n | x | 10µM | 9.2µM | 16µM
Cc1[nH]nc2c1C(C(C)C)C(C#N)=C(N)O2 (stereo unspecified) | n | n | -87 | u | u | n
Cc1ccccc1-c1nc(CS(=O)(=O)CC(=O)Nc2cc(F)ccc2F)c(C)o1 | n | n | n | 21µM | u | n
Cc1ccc(C(=O)COC(=O)c2ccc3c(c2)C(=O)N(c2cccc4ncccc24)C3=O)cc1C | u | n | n | u | u | 16µM
Brc1ccc(CSc2ccc3nnc(-c4cccnc4)n3n2)cc1 | n | n | n | 21µM | u | n
SMILES | RORg inh | LDHA block | IL1B secr inh | DT40 TDP1 no CPT | TDP1 cell CPT | Gal4-VP16 FLuc
CC(NC(=O)CCSc1ccc(Cl)cc1)c1ccccc1 (stereo unspecified) | x | n | x | x | x | x
Cn1c(=O)c2c(nc(Cl)n2CC(=O)NCc2ccccc2Cl)n(C)c1=O | x | n | x | x | x | x
O=C(C1COc2cc(S(=O)(=O)Nc3ccc(F)cc3)ccc2O1)N1CCCCC1 (stereo unspecified) | x | n | x | x | x | x
CCCCCCCCN1C(=O)[C@H](CC(=O)N2CCC(c3ccccc3)CC2)C[C@@]2(C(=O)OC)CC(C)(C)CC=C12 | x | n | n | 16µM | u | x
COc1cc(NC(=S)NCCCN(C)C)c(OC)cc1NC(=O)c1ccco1 | n | n | n | n | n | n
O=C(CN(Cc1ccc(Cl)cc1)C(=O)c1csnn1)NCc1ccc(F)cc1 | n | n | n | u | n | n

Bioassay records (PubChem BioAssay)
